Hit rate of the full screen: of about 5,500 compounds, about 2,000 (36%) were called active. Not shown: some 18% with an inconclusive outcome. No stated cut-off is given here; in the data, active means normalized growth mostly below about 0.91 (no sharp cut-off); inconclusive means no clear call, values can overlap the other calls; inactive means mostly above about 0.92. The list shows a part of the results.
Experiment: chemical genetic growth profiling, strain panel (AID 1159580);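 further: tested at 20 µM; growth read once vehicle control cultures reached saturation at 30 °C; 1 = growth at the plate median or of vehicle wells; lower values mean less growth of the strain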
Settings: S. cerevisiae deletion strains, growth OD
[1] = locus YDL101C, strain DUN1, active compounds read low
[2] = locus YHR030C, strain SLT2, active compounds read low

Measured: normalized growth

CCN(CCS(=O)(=O)c1ccc(C)cc1)S(=O)(=O)c1ccccc1
inactive: locus YAL013W, strain DEP1, active compounds read low 1.02 | locus YBR229C, strain ROT2, active compounds read low 1.01 | locus YCL061C, strain MRC1, active compounds read low 0.988 | [1] 0.991 | locus YDL134C, strain PPH21, active compounds read low 0.987 | locus YDR150W, strain NUM1, active compounds read low 1.01 | locus YEL061C, strain CIN8, active compounds read low 0.987 | locus YGR078C, strain PAC10, active compounds read low 0.998 | locus YGR229C, strain SMI1, active compounds read low 0.999 | [2] 0.993 | locus YHR087W, strain rtc3, active compounds read low 0.994 | locus YJR043C, strain POL32, active compounds read low 1 | locus YJR075W, strain HOC1, active compounds read low 0.995 | locus YKL190W, strain CNB1, active compounds read low 0.998 | locus YLR039C, strain RIC1, active compounds read low 1.05 | locus YLR058C, strain SHM2 (second series), active compounds read low 0.998 | locus YLR085C, strain ARP6, active compounds read low 1.06 | locus YLR262C, strain YPT6, active compounds read low 1.05 | locus YML094W, strain GIM5, active compounds read low 1.03 | locus YMR219W, strain ESC1, active compounds read low 1.01 | locus YMR263W, strain SAP30, active compounds read low 0.988 | locus YMR307W, strain GAS1, active compounds read low 0.969 | locus YNL153C, strain GIM3, active compounds read low 0.984 | locus YNL298W, strain CLA4 (second series), active compounds read low 1.01 | locus YNL322C, strain KRE1, active compounds read low 1.01 | locus YNR030W, strain Alg12, active compounds read low 0.99 | locus YPL055C, strain LGE1, active compounds read low 1.06 | locus YPL241C, strain CIN2, active compounds read low 1 | locus YPR135W, strain CTF4, active compounds read low 0.943

O=c1[nH][nH]c(=O)n1CCCc1cc2cccc3ccc4cccc1c4c32
inactive: locus YAR019C, strain CDC15, active compounds read low 1 | locus YBL105C, strain PKC1, active compounds read low 0.987 | locus YBR135W, strain CKS1, active compounds read low 0.998 | locus YBR136W, strain MEC1, active compounds read low 0.988 | locus YBR160W, strain CDC28, active compounds read low 0.994 | locus YDL017W, strain CDC7, active compounds read low 0.994 | locus YDL028C, strain MPS1, active compounds read low 0.992 | [1] 0.984 | locus YDL108W, strain KIN28, active compounds read low 0.988 | locus YDL132W, strain cdc53, active compounds read low 0.99 | locus YDL214C, strain PRR2, active compounds read low 0.968 | locus YDR052C, strain DBF4, active compounds read low 0.991 | locus YDR054C, strain cdc34, active compounds read low 0.994 | locus YDR226W, strain ADK1, active compounds read low 0.995 | locus YDR477W, strain SNF1, active compounds read low 0.979 | locus YER123W, strain YCK3, active compounds read low 0.949 | locus YER133W, strain GLC7, active compounds read low 0.97 | locus YFL009W, strain cdc4, active compounds read low 0.994 | locus YFL029C, strain CAK1, active compounds read low 0.999 | locus YFR003C, strain YPI1, active compounds read low 0.981 | locus YFR019W, strain FAB1, active compounds read low 0.935 | locus YFR028C, strain CDC14, active compounds read low 0.987 | locus YGR040W, strain KSS1, active compounds read low 0.95 | locus YGR052W, strain FMP48, active compounds read low 0.936 | locus YGR092W, strain DBF2, active compounds read low 0.9 | [2] 1.02 | locus YHR079C, strain IRE1, active compounds read low 1 | locus YHR082C, strain KSP1, active compounds read low 0.986 | locus YHR205W, strain SCH9, active compounds read low 0.915 | locus YIL147C, strain SLN1, active compounds read low 0.983 | locus YJL095W, strain BCK1, active compounds read low 0.873 | locus YJL128C, strain PBS2, active compounds read low 0.952 | locus YJL157C, strain FAR1, active compounds read low 0.99 | locus YJR016C, strain ILV3, active compounds read low 0.997 | locus YJR066W, strain TOR1 (second series), active compounds read low 0.927 | locus YJR066W, strain TOR1, active compounds read low 0.964 | locus YKL048C, strain ELM1, active compounds read low 0.956 | locus YKL067W, strain YNK1, active compounds read low 0.971 | locus YKL101W, strain HSL1, active compounds read low 0.937 | locus YKL193C, strain SDS22, active compounds read low 0.992 | locus YKL203C, strain TOR2, active compounds read low 0.985 | locus YLR113W, strain HOG1, active compounds read low 0.922 | locus YLR133W, strain CKI1, active compounds read low 0.952 | locus YLR403W, strain SFP1, active compounds read low 0.908 | locus YML070W, strain DAK1, active compounds read low 0.942 | locus YMR001C, strain CDC5, active compounds read low 0.992 | locus YMR205C, strain PFK2 (second series), active compounds read low 0.973 | locus YMR277W, strain FCP1, active compounds read low 0.989 | locus YNL006W, strain LST8, active compounds read low 0.993 | locus YNL020C, strain ARK1, active compounds read low 0.968 | locus YNL161W, strain CBK1, active compounds read low 0.993 | locus YNL183C, strain NPR1, active compounds read low 0.911 | locus YNL207W, strain RIO2, active compounds read low 0.995 | locus YNL222W, strain SSU72, active compounds read low 0.996 | locus YNL307C, strain MCK1 (second series), active compounds read low 0.909 | locus YOL078W, strain AVO1, active compounds read low 0.993 | locus YOL136C, strain PFK27, active compounds read low 0.94 | locus YOR061W, strain CKA2, active compounds read low 0.975 | locus YOR119C, strain RIO1, active compounds read low 0.993 | locus YOR231W, strain MKK1, active compounds read low 0.972 | locus YOR329C, strain SCD5, active compounds read low 0.991 | locus YPL031C, strain PHO85, active compounds read low 0.961 | locus YPL153C, strain RAD53, active compounds read low 0.963 | locus YPL204W, strain HRR25, active compounds read low 0.941 | locus YPL209C, strain IPL1, active compounds read low 0.988 | locus YPL256C, strain CLN2, active compounds read low 1.08 | locus YPR025C, strain CCL1, active compounds read low 0.998 | locus YPR106W, strain ISR1, active compounds read low 0.985 | locus YPR111W, strain DBF20, active compounds read low 0.973 | strain NNK1, active compounds read low 0.991 | strain TSCII, active compounds read low 0.994

— PubChem BioAssay AID1159580 (chemical genetic matrix, 2015)
